The list is not random: actives were taken first. Their share in the collection is about 2.3%.
M1 ag parental: nonselective activator or artifact in parental CHO-K1 cells | Fluo-8 calcium fluorescence; scaled to maximal ATP response, vehicle zero | activation, % at 3 µM | 0.48% of 360,000 active; in the data active = activation above about 15%;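 note: untransfected CHO-K1 host cells lacking M1 receptor as counterscreen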
M1 PAM: positive allosteric modulators of human M1 muscarinic receptor. activation, % at 3 µM. 0.088% of 360,000 active. AID 588819. CHO-K1 hM1, Fluo-8 calcium fluorescence, ACh EC20; 0% = ACh EC20, 100% = maximal ACh; in the data active = activation above about 19%, passing the limit was not always enough
Target sequence (P11229 whole entry, looked up): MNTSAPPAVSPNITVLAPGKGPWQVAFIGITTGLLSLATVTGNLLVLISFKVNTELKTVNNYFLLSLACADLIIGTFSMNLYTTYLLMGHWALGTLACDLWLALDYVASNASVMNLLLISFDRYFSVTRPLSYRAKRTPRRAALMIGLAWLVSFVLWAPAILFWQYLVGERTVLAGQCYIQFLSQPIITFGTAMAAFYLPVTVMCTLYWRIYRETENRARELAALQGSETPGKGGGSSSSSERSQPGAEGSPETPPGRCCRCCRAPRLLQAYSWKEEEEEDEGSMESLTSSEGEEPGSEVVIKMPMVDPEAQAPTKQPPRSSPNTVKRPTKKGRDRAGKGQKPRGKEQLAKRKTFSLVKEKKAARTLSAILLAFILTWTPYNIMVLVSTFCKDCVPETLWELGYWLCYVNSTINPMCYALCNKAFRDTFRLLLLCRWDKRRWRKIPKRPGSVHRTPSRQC
CHRM1 antagonist: blocks human M1 muscarinic receptor; P11229; CHO-K1 hM1, Fluo-8 calcium fluorescence, ACh EC80 antagonist; inhibition, % at 3 µM; 1.3% of 360,000 active; AID 588852;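 active = percent inhibition above its own plate's cutoff, namely the mean of that plate's compound wells plus 3 SD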;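 note: peak over basal fluorescence ratio during 140 s after agonist addition; 0% = ACh EC80 plus DMSO and 100% = DMSO alone without agonist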
M1 ag: agonists of human M1 muscarinic receptor; P11229; CHO-K1 hM1, Fluo-8 calcium fluorescence, agonist mode; 0% DMSO, 100% acetylcholine EC100; activation, % at 3 µM; 0.33% of 360,000 active;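 active = activation above the run's mean compound activation plus 3 SD, cut at about 16% in these data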;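 note: peak over basal fluorescence ratio within a 140 s kinetic read after compound addition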
CHO-K1 Ca antag: counter-screen for M1 antagonists: effect in parental CHO-K1 cells; inhibition, % at 3 µM; 0.6% of 360,000 active; ATP-induced calcium, Fluo-8 fluorescence; AID 602250;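 active = inhibition above a per-plate cutoff, the plate's mean sample inhibition plus 3 SD, cut at about 24% in these data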;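 note: 0% = DMSO plus EC80 ATP and 100% = DMSO alone without ATP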
CHO-K1 Ca PAM: M1 PAM counterscreen hit in parental CHO-K1 cells | 0.02% of 360,000 active | ATP EC20, Fluo-8 calcium fluorescence; 0% at ATP EC20, 100% at ATP max | activation, % at 3 µM;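 active = activation above the run cutoff, the mean activation of all test compounds plus 3 SD, cut at about 40% in these data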;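 note: peak over basal fluorescence ratio in a 140 s read after ATP addition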
The depositor's hits bear a star.

Results for COc1cc(C2/C(=C(\O)c3ccc4c(c3)OCCO4)C(=O)C(=O)N2Cc2ccco2)cc(OC)c1OC (centres undefined) ?
M1 ag parental: 0.4; M1 PAM: 2.3; CHRM1 antagonist: -0.4; M1 ag: -0.9; CHO-K1 Ca antag: 0.1; CHO-K1 Ca PAM: -1.6

Results for COc1ccc(Cl)cc1NC(=O)CN1C(=O)C(=O)N(C2CCCC2)C1=O ?
M1 ag parental: 1.3; M1 PAM: 9.4; CHRM1 antagonist: -11.3; M1 ag: 2.3; CHO-K1 Ca antag: -16.6; CHO-K1 Ca PAM: 16.7

Results for Cc1ccc(S(=O)(=O)c2nnn3c2nc(NCCCN2CCCC2=O)c2ccccc23)cc1C ?
M1 ag parental: 2.1; M1 PAM: -6.1; CHRM1 antagonist: 12.8; M1 ag: -5.2; CHO-K1 Ca antag: -2.2; CHO-K1 Ca PAM: -18.4

What do the screens show for `Cc1ccc2c(c1)CCCN2S(=O)(=O)c1cccc(C(=O)Nc2ccccc2C(=O)O)c1`?
M1 ag parental: -0.2; M1 PAM: 3.4; CHRM1 antagonist: -6.6; M1 ag: -2.0; CHO-K1 Ca antag: -6.4; CHO-K1 Ca PAM: -1.3

What do the screens show for `Cc1cccc(CCN2C(Nc3ccccc3)=NC[C@@H]2CC(C)C)c1`?
M1 ag parental: 64.3*; M1 PAM: -36.4; CHRM1 antagonist: 57.1*; M1 ag: 52.9*; CHO-K1 Ca antag: 37.0*; CHO-K1 Ca PAM: -22.4

Results for OC(c1cc(-c2cccc(Cl)c2)nc2ccccc12)C1CCCCN1 (centres undefined) ?
M1 ag parental: 26.7*; M1 PAM: 3.2; CHRM1 antagonist: 5.1; M1 ag: 12.1; CHO-K1 Ca antag: 15.1; CHO-K1 Ca PAM: 12.2

Results for C=CCn1c(-c2csc3c2CCC(C)C3)n[nH]c1=S (centres undefined) ?
M1 ag parental: -0.1; M1 PAM: -13.0; CHRM1 antagonist: 0.3; M1 ag: -12.8; CHO-K1 Ca antag: 6.6; CHO-K1 Ca PAM: -6.7

How did COCc1cc(CN2CCCC(C(=O)c3cccc(C(F)(F)F)c3)C2)ccc1OC (centres undefined) do in these assays?
M1 ag parental: 2.5; M1 PAM: -30.6; CHRM1 antagonist: 43.5*; M1 ag: -11.7; CHO-K1 Ca antag: -9.2; CHO-K1 Ca PAM: 13.6

Results for CCCCn1c(=O)nc2n(-c3ccc(Cl)cc3)c3ccccc3cc-2c1=O ?
M1 ag parental: -0.5; M1 PAM: -0.8; CHRM1 antagonist: -3.6; M1 ag: -5.5; CHO-K1 Ca antag: 27.3*; CHO-K1 Ca PAM: -16.4

What do the screens show for `Nc1[nH]c(C(=O)c2ccccc2)c(-c2ccccc2C(F)(F)F)c1C(=O)c1cccs1`?
M1 ag parental: -0.1; CHO-K1 Ca antag: 17.1; CHO-K1 Ca PAM: -8.5

What do the screens show for `O=C(CCCCl)N1CCc2[nH]c3ccccc3c2C1`?
M1 ag parental: 0.6; M1 PAM: -1.7; CHRM1 antagonist: -16.6; M1 ag: 23.9*; CHO-K1 Ca antag: -3.8; CHO-K1 Ca PAM: -11.9

Results for Brc1ccc2c(c1)OCCOCCOc1cc(Br)ccc1OCCOCCOCCO2 ?
M1 ag parental: 11.1; M1 PAM: -20.6; CHRM1 antagonist: 38.8*; M1 ag: -2.7; CHO-K1 Ca antag: -10.4; CHO-K1 Ca PAM: 11.8

What do the screens show for `Cc1ccc(/C=C/C(=O)OCC(=O)NCc2cccs2)o1`?
M1 ag parental: 0.8; M1 PAM: 4.0; CHRM1 antagonist: -11.6; M1 ag: -2.6; CHO-K1 Ca antag: -18.0; CHO-K1 Ca PAM: 17.8

How did COc1ccc(OC(=O)c2cccc(S(=O)(=O)N3CC(C)OC(C)C3)c2)cc1 (centres undefined) do in these assays?
M1 ag parental: 9.5; M1 PAM: -0.4; CHRM1 antagonist: 4.8; M1 ag: -0.5; CHO-K1 Ca antag: -4.2; CHO-K1 Ca PAM: -1.8

What do the screens show for `O=C(COc1cc(F)ccc1[N+](=O)[O-])NCCN1C(=O)CSC1=O`?
M1 ag parental: -0.1; M1 PAM: 15.8; CHRM1 antagonist: -24.2; M1 ag: 0.6; CHO-K1 Ca antag: 1.8; CHO-K1 Ca PAM: -4.4

How did C/C=C(\C)C(=O)OC1CC(C)(C)C[C@H]2C3=CC[C@@H]4[C@@]5(C)CCC(O[C@@H]6O[C@@H](C(=O)O)[C@@H](O)C(O[C@@H]7OC[C@H](O)[C@@H](O)[C@@H]7O[C@@H]7OC(CO)C(O)[C@@H](O)[C@@H]7O)C6O[C@@H]6OC(CO)C(O)C(O)C6O)[C@@](C)(CO)[C@@H]5CC[C@]4(C)[C@]3(C)CC(O)[C@@]12CO (some centres undefined) do in these assays?
M1 ag parental: 0.2; M1 PAM: 1.0; CHRM1 antagonist: -0.1; M1 ag: -4.4; CHO-K1 Ca antag: -13.0; CHO-K1 Ca PAM: 0.0

What do the screens show for `C=CC(=O)Nc1ccc(N(C)c2ccnc(Nc3ccc(N4CCN(C)CC4)cc3)n2)cc1`?
M1 ag parental: -0.1; M1 PAM: -31.6; CHRM1 antagonist: 55.5*; M1 ag: -10.7; CHO-K1 Ca antag: -5.8; CHO-K1 Ca PAM: 16.8

Results for C[C@H]1CN=C(N(C)C)N1CC1CCC(C(C)(C)C)CC1 (some centres undefined) ?
M1 ag parental: 1.9; M1 PAM: -32.1; CHRM1 antagonist: 51.4*; M1 ag: -10.4; CHO-K1 Ca antag: -16.6; CHO-K1 Ca PAM: 16.3

Results for CCN(CC(=O)Nc1ccc(OC)cc1)C(=O)Cc1ccsc1 ?
M1 ag parental: -0.2; M1 PAM: 27.2*; CHRM1 antagonist: -25.4; M1 ag: 1.3; CHO-K1 Ca antag: -17.3; CHO-K1 Ca PAM: 11.8

What do the screens show for `Cc1cccc2c1N(CCOc1ccccc1Cl)C(=O)C2=O`?
M1 ag parental: 0.9; M1 PAM: -1.3; CHRM1 antagonist: -16.0; M1 ag: 23.6*; CHO-K1 Ca antag: -3.4; CHO-K1 Ca PAM: 17.5

What do the screens show for `CC(CN1CCCC1)OC(=O)c1ccc(Br)cc1` (centres undefined)?
M1 ag parental: 8.3; M1 PAM: -13.1; CHRM1 antagonist: 10.5; M1 ag: -6.9; CHO-K1 Ca antag: -6.8; CHO-K1 Ca PAM: 14.3

Results for CC1=[N+](C)N(c2ccccc2)C(=O)C1N=Cc1c(Cl)cccc1Cl (centres undefined) ?
M1 ag parental: 16.3*; M1 PAM: 12.4; CHRM1 antagonist: -0.8; M1 ag: -5.8; CHO-K1 Ca antag: 9.2; CHO-K1 Ca PAM: 9.8

How did Cc1ncc(CN2CCCC(C(=O)Nc3ccc(-c4cscn4)cc3)C2)cn1 (centres undefined) do in these assays?
M1 ag parental: 0.4; M1 PAM: 10.0; CHRM1 antagonist: -12.7; M1 ag: 0.6; CHO-K1 Ca antag: 2.0; CHO-K1 Ca PAM: 2.3

What do the screens show for `O=C(CCNc1n[nH]c(=O)[nH]c1=O)N/N=C\c1cccc(OCc2ccccc2)c1`?
M1 ag parental: 0.7; M1 PAM: 1.0; CHRM1 antagonist: 3.1; M1 ag: -7.7; CHO-K1 Ca antag: -12.4; CHO-K1 Ca PAM: 21.5

How did C[C@H]1COc2cccc(N3CCSCC3)c2S(=O)(=O)N1 do in these assays?
M1 ag parental: 1.6; CHO-K1 Ca antag: -22.4; CHO-K1 Ca PAM: 17.3

Assay outcomes deposited in PubChem by The Scripps Research Institute Molecular Screening Center.
